HT1080-NT tox: kills 2HG-producing HT-1080-NT fibrosarcoma cells | HT-1080-NT fibrosarcoma viability, CellTiter-Glo ATP luminescence, 48 h | Potency, µM (titrated, usually from 46.1 µM), inactives show top-dose activity, negative = less viability, usual class: cytotoxic | actives 1.6% (n = 360,000) | AID 686970;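 also: NT is the 2HG producing partner of a matched IDH1 knockdown line; 0% = DMSO-treated cells and -100% = media-only wells without cells; nearly all actives have a fitted effect of over 55% in size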
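Luminescent CellTiter-Glo readout after 48 hours of compound exposure at 37 degrees C defined viability of HT-1080-NT cells. Activity was normalized to DMSO wells and cell-free media wells; concentration-response curves were fitted and assigned curve classes.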
HepG2 viability: HepG2 cytotoxicity, counter-screen for TGF-b inhibitors. Potency, µM (titrated, usually from 46.1 µM), without a hit: at the highest dose activity change, negative = cytotoxicity, usual class: cytotoxic. AID 588856. actives 0.76% (n = 410,000). HepG2 CAGA-GFP viability, ATP luminescence, 18 h
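CellTiter-Glo luminescence gave cytotoxicity after 18 hours at 37 degrees C. The cells were HepG2 CAGA-GFP in 1% FBS DMEM, stimulated with 500 pg/mL TGF-beta after compound addition. %Activity was normalised to no-cell wells (complete cell-killing) and DMSO (no toxicity), and curves were fitted and classified.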
S2 tox: cell viability loss in ATXN counter-screen; S2 cells (HEK-293 line with an ATXN2-luciferase reporter) viability, CellTiter-Fluor protease fluorescence, 24 h; Potency, µM (doses to about 56.7 µM), most hits filed as cytotoxic; actives 0.49% (n = 400,000); AID 651635; also: nearly all actives have a fitted effect of over 40% in size
ATXN2 expr inh: reduces ATXN2 reporter expression in HEK-293 cells | HEK-293 ATXN2-luciferase reporter, luminescence, 24 h | Potency, µM (series often up to 57 µM), for inactives: at the top dose activity change, negative = inhibition, usual class: inhibitors | actives 0.72% (n = 360,000); also: % is scaled to controls: 0 for no effect and ±100 for the full control effect; nearly all actives have a fitted effect of over 55% in size
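qHTS (up to 57 uM final) was run with 24 h compound exposure of reporter cells at 37 °C. Each well was multiplexed: SteadyGlo luminescence measured ATXN2-luciferase expression after a fluorogenic Gly-Phe-AFC viability readout (25 uM final).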
TGFb SMAD3 inh: blocks TGF-b signaling. Potency, µM (titrated, usually from 46.1 µM), inactives show at the highest dose activity, negative = inhibition, usual class: inhibitors. AID 588855. actives 1.2% (n = 410,000). HepG2 CAGA-GFP TGF-b/SMAD3 reporter, GFP fluorescence, 18 h; TGF-beta stimulated, 500 pg/mL final; also: % is scaled to controls: 0 for no effect and ±100 for the full control effect; nearly all actives have a fitted effect of over 65% in size
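Per well, imaged GFP fluorescence of HEPG2 CAGA-GFP cells gives the signal; cells get compound, then TGF-beta (500 pg/mL final), 18 h at 37 degrees C; %Activity versus -TGF-beta and +DMSO controls.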
HT1080 IDH1KD tx: kills HT-1080 cells with IDH1 knockdown. HT-1080 IDH1 knockdown viability, ATP luminescence, 48 h. actives 2% (n = 360,000). Potency, µM (highest dose often 46.1 µM), inactives show at the top dose activity, negative = toxicity, hits mostly cytotoxic;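 also: 0% = DMSO wells and -100% = cell-free medium wells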
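In this qHTS, HT-1080 cells depleted of IDH1 are exposed for 48 h at 37 °C to compound titrations. Toxicity is scored from CellTiter-Glo luminescence, with DMSO as full viability and medium alone as none.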
* marks the source's active call; other numbers are inactive results; i = inactive; ? = inconclusive; . = no result shown; [ ] = dose if it differs, or a comment. This is a sample that favours compounds with a hit; in the whole collection about 3.9% have one here. Calls follow the shape of the dose curve; as a rule, active = well fitted curve in the direction sought with a large enough effect; inconclusive = small, poorly fitted or top-dose-only effect, or another doubt; inactive = no such curve, though single readings can be large; an effect the other way counts as inactive or inconclusive. Potency is read from the fitted curve at half-maximal effect.

SMILES	HT1080-NT tox	HepG2 viability	S2 tox	ATXN2 expr inh	TGFb SMAD3 inh	HT1080 IDH1KD tx
Cc1cccc(NC(=O)c2n[nH]c([N+](=O)[O-])c2Br)c1C	?	-22.1%	?	?	?	25.9µM*
CC(C)(C)c1ccc(OCC(O)CN(CCO)CC(O)Cn2ccc3ccccc32)cc1 (stereo not given)	?	-73.6%	i	-18.0%	11.2µM*	?
O=C1NC(Cc2ccccc2)c2nc3ccccc3c(=O)n2-c2cc3ccccc3cc21 (stereo not given)	?	-4.8%	?	?	-0.2%	9.2µM*
O=C(c1[nH]c(C(F)(F)F)nc1-c1ccccc1)N1CCN(c2ccccc2)CC1	?	-48.3%	i	-3.6%	?	2.06µM*
COc1ccc(C2CC(c3ccccc3)=NN2c2ccc(N)cc2)cc1 (stereo not given)	?	-19.3%	i	-31.4%	-9.0%	?
Cc1ccccc1OCC(=O)N/N=C/c1ccc(N2CCOCC2)o1	-5.5%	-45.6%	i	-36.5%	12.6µM*	-2.8%
O=C(NC(c1cccnc1)C(F)(F)F)c1cc(COc2ccc3c(c2)CCCC3)on1 (stereo not given)	-15.7%	-26.2%	?	-17.0%	11.2µM*	-23.3%
CC(C)(C)NC(=O)COC(=O)c1c2c(nc3ccccc13)CCC2	-15.0%	2.4%	?	-8.8%	-10.7%	-17.0%
CC(=O)c1ccc(OCCCC(=O)Nc2ccc(Cl)c(S(=O)(=O)N3CCOCC3)c2)cc1	-5.3%	-5.5%	i	.	?	-17.4%
Nc1nc(NCc2cccc(Cl)c2)c2[nH]cnc2n1	.	-29.3%	.	.	-20.4%	.
CN(C)CCNC(=O)c1cccc2nc3c(ccc4ccccc43)nc12	?	-67.2%	?	0.0%	?	?
Cc1cc(NC2=CC(=O)C(=O)c3ccccc32)no1	?	-91.0%	?	-36.4%	?	?
COc1ccccc1C(C[N+](=O)[O-])c1c[nH]c2ccccc12 (stereo not given)	14.6µM*	-4.2%	?	?	?	?
COc1ccc(C(O)c2nc(-c3cccc(C(F)(F)F)c3)cs2)cc1 (stereo not given)	-18.6%	-42.5%	?	?	?	?
O=C(O)C1(Cc2cccc(Nc3nccs3)n2)CCC(Oc2cccc(Cl)c2F)CC1 (stereo not given)	.	.	.	14.2%	.	.
Cc1cc(C)n(CC(=O)N/N=C/c2ccc([N+](=O)[O-])s2)n1	?	-83.9%	i	?	?	?
CC(=O)c1ccc(Nc2c3c(nc4ccccc24)CCCC3)cc1	?	-35.9%	?	.	-7.9%	?
COc1cc(/C=N/Nc2nc(Nc3ccc(C)cc3)nc(-n3nc(C)cc3C)n2)cc(OC)c1OC	4.47µM*	-55.0%	i	-16.6%	?	2.82µM*
Cc1c(C(=O)OCCOC(C)C)[nH]c2c1C(=O)CC(C)(C)C2	8.9%	-14.6%	i	9.5%	-9.1%	14.8%
COc1ccc2[nH]c(=O)c(CN(CC3CCCO3)C(=S)Nc3ccccc3)cc2c1 (stereo not given)	-7.6%	-20.2%	i	.	?	1.0%
CC(=O)c1c(C)[nH]c(C(=O)N2CCN(C(=O)c3ccco3)CC2)c1C	-2.0%	-11.4%	i	3.3%	-8.2%	0.4%
COc1cc(C(O)c2nc(-c3ccc4ccccc4c3)cs2)ccc1F (stereo not given)	23.1µM*	-106.6%	i	7.4%	?	?
COc1ccc2[nH]c(C(=O)N/N=C/c3ccccc3OC)cc2c1	?	-9.4%	i	.	0.5%	?
Cc1ccc(C(=O)Cn2c(=N)n(CCN3CCOCC3)c3ccccc32)cc1	-6.7%	-26.6%	i	0.1%	-20.0%	-4.2%
CCN(CC)CCNc1cc(C)nc2c1C(=O)C(=O)C=C2N1CCCCC1	5.0%	-29.7%	14.1µM*	.	6.31µM*	-15.1%
SMILES	HT1080-NT tox	HepG2 viability	S2 tox	ATXN2 expr inh	TGFb SMAD3 inh	HT1080 IDH1KD tx
O=C(/C=C/c1ccccc1)NC(=S)NNC(=O)c1cccnc1	-4.8%	-7.7%	i	-7.4%	14.4%	-9.6%
CCCCCn1c(=O)c2ccccc2n2c(CCl)nnc12	23.1µM*	-46.5%	i	?	?	23.1µM*
COc1ccc(OC)c(NC(=O)c2c(NCc3cccs3)sc3c2CCCC3)c1	.	-29.9%	.	.	15.8µM*	.
Cc1ncc2c(c1CNC(=O)c1ccc3c(c1)OCO3)CCN(C(=O)C1Cc3ccccc3O1)C2 (stereo not given)	.	.	i	.	.	.
Cc1ccc(NC(=O)NCC2CC2(Cl)Cl)cc1 (stereo not given)	14.6%	-1.6%	i	51.7%	-10.5%	8.9%
O=c1c2c3c(sc2n(Cc2cc(=O)n4ccccc4n2)c(=O)n1-c1ccccc1)CCC3	.	9.1%	i	2.5%	5.8%	.
Cc1ccc(NC(=O)CSc2nc(-c3ccco3)cc(C(F)(F)F)n2)cc1C	10µM*	-33.4%	i	-2.5%	-19.2%	2.51µM*
CCN(Cc1ccncc1)Cc1ccc2c(c1)CN(C(=O)c1ccc(OC)cc1)CCO2	.	.	i	.	.	.
CCN(CC)c1ccc(CN(C(=O)Cc2coc3ccc(C)cc23)C2CCS(=O)(=O)C2)cc1 (stereo not given)	.	-27.0%	?	-13.8%	?	.
Nc1cc(C(=O)O)c(N)c2c1C(=O)c1ccccc1C2=O	?	-10.9%	14.1µM*	?	?	?
CC(C)CS(=O)(=O)c1oc(-c2ccc(F)cc2)nc1S(=O)(=O)c1ccccc1	.	7.08µM*	.	.	3.16µM*	.
COc1ccc(CNC(=O)c2cnn(-c3ccc(OC)cc3)c2C2CCN(C(=O)OC(C)(C)C)CC2)cc1	.	-6.9%	.	.	11.2µM*	.
O=C(Nc1ccc(S(=O)(=O)N2CCOCC2)cc1)c1cc(-c2cc(Cl)ccc2O)n[nH]1	?	-127.5%	?	.	?	16.4µM*
COc1ccc(O)c(CN2CCC3(CCC(CNC(=O)C4CCCO4)O3)CC2)c1 (stereo not given)	.	.	i	.	.	.
CCCCCCN1C[C@H](n2cc(COC(=O)c3ccccc3)nn2)[C@@H](O)C[C@@H]1c1ccc(C)cc1	?	10µM*	?	?	?	?
O=C(NCc1ccccn1)c1cccc(NS(=O)(=O)c2ccc(Br)cc2)c1	3.5%[9.24 µM]	-11.8%	i	2.1%	1.1%	2.1%
COc1cccc(OC)c1C(=O)NNC(=O)c1cccc(COc2ccc3c(c2)CCC3)c1	-12.5%	-25.2%	i	5.62µM*	-1.9%	-18.4%
O=C(C[n+]1cc(-c2ccccc2)n2c1CCCCC2)c1ccc(Cl)cc1	-1.9%	-17.9%	i	10.9%	4.6%	-2.7%
COc1cc(OC)nc(Nc2nc(C(N)Cc3ccc(C(F)(F)F)cc3)cs2)n1 (stereo not given)	18.4µM*	10µM*	?	?	?	?

Bioassay records from PubChem.
